The values below come from PubChem BioAssay (NCI).

Test systems include NCI-H23 lung; NCI-H226 lung; NCI-H322M lung; HOP-62 NSCLC; NCI-H460 lung; HOP-92 NSCLC; NCI-H522 lung; A549/ATCC NSCLC; 786-0 renal; COLO 205 colon.
Experiment in all cases: NCI-60 one-dose screen, 48 h (100 = growth as untreated, 0 = no growth, -100 = all killed)
What all share (details): 10 µM unless noted

About 83,000 compounds went through this panel and 20% of them were active in at least one assay; those are over-represented in the sample as a whole.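 For each line, cells grew in 96-well plates with the test compound present at a single concentration for 48 hours.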 A number with no mark means an inactive call. Active and inactive are the calls of the source. How the source made its calls: active means growth percent below 10; inactive means the rest.

As for `CS(=O)(=O)Nc1cncc(-c2ccc3ncnc(Nc4cncc(Cl)c4)c3c2)c1`, the growth with NCI-H23 lung is 80%; in the test on NCI-H226 lung it was 80.8%; in the test on NCI-H322M lung, 71.7%; in the test with HOP-62 NSCLC, 73.4%; in the test on NCI-H460 lung, 103%; with HOP-92 NSCLC it was 31.5%. For the same compound, the growth in the test with NCI-H522 lung is 50.2%; with A549/ATCC NSCLC, 81.7%; in the test on 786-0 renal, 82.3%; in the test with COLO 205 colon it was 93.8%.
Regarding `Cc1[nH]c(C(=O)Nc2ccc(C(=O)N3CCN(c4cc5c(cc4F)c(=O)c(C(=O)O)cn5C4CC4)CC3)cc2OC(C)C)c(Cl)c1Cl`, the growth in the test on NCI-H23 lung is 78.4%; in the test with NCI-H226 lung, 96.5%; in the test on NCI-H322M lung, 90.3%; in the test on HOP-62 NSCLC, 97.8%; in the test on NCI-H460 lung it was 8.48% (active); in the test with HOP-92 NSCLC it was 46.5%. The growth in the test on NCI-H522 lung was 82.1%; in the test with A549/ATCC NSCLC, 38.4%; in the test on 786-0 renal it was 79.8%; in the test with COLO 205 colon it was 114%.
With `C1CN(SSN2CCOCC2)CCO1`, the growth with NCI-H23 lung is 3.63% [100 µM] (active); with NCI-H226 lung it was 26.5% [100 µM]; in the test with NCI-H322M lung, 59.3% [100 µM]; in the test with HOP-62 NSCLC, 91.9% [100 µM]; in the test with NCI-H460 lung, 10.8% [100 µM]; with HOP-92 NSCLC it was -0.94% [100 µM] (active). Further, the growth was -53.1% [100 µM] (active) in the test with NCI-H522 lung, 35.7% [100 µM] with A549/ATCC NSCLC, -93% [100 µM] (active) in the test on 786-0 renal and -70% [100 µM] (active) in the test with COLO 205 colon.
Turning to `CC/C(=C(/c1ccc(Cl)cc1)c1ccc(OCCN(C)C)cc1)c1ccc(Cl)cc1`, the growth was 73.5% with NCI-H23 lung; 87.5% in the test with NCI-H226 lung; 83.6% in the test on NCI-H322M lung; 78.5% in the test on HOP-62 NSCLC; 37.3% in the test on NCI-H460 lung; 83.7% with HOP-92 NSCLC. The growth in the test with NCI-H522 lung was 70.3%; in the test on A549/ATCC NSCLC, 61.2%; in the test with 786-0 renal, 66.3%; in the test with COLO 205 colon, -16.1% (active).
As to `CC(C)COc1nc2c(c(=O)n(C)c(=O)n2C)n1C`, the growth with NCI-H23 lung was 98.5%; in the test with NCI-H226 lung it was 94.5%; with NCI-H322M lung, 105%; with HOP-62 NSCLC it was 99%; in the test on NCI-H460 lung, 105%; in the test with HOP-92 NSCLC it was 93.7%. In addition, the growth with NCI-H522 lung was 101%; with A549/ATCC NSCLC it was 106%; in the test with 786-0 renal, 104%; in the test on COLO 205 colon, 109%.
For the compound `O=S(=O)(Nc1ccc(Cl)c(C(F)(F)F)c1)c1ccc(-c2cnc(C3CC3)o2)cc1`, the growth with NCI-H23 lung was 20.4%; in the test with NCI-H226 lung it was 46.7%; in the test with NCI-H322M lung it was 44.4%; in the test on HOP-62 NSCLC, 12.2%; with NCI-H460 lung it was 7.09% (active); in the test with HOP-92 NSCLC, -18.5% (active). For the same compound, the growth was -1.8% (active) in the test with NCI-H522 lung, 8.92% (active) with A549/ATCC NSCLC, 25.9% with 786-0 renal and 2.71% (active) with COLO 205 colon.
Turning to `CCNCCNc1cc(C2CCCCC2)c(C#N)c2nc3ccccc3n12`, the growth in the test with NCI-H23 lung is 44.7%; in the test on NCI-H226 lung it was 15.3%; in the test on NCI-H322M lung it was -3.13% (active); in the test on HOP-62 NSCLC it was 16.1%; in the test with NCI-H460 lung it was -23.4% (active); in the test on HOP-92 NSCLC it was -24.5% (active). The growth in the test with NCI-H522 lung is -9.52% (active); with A549/ATCC NSCLC, 3.05% (active); in the test with 786-0 renal, 4.62% (active); in the test on COLO 205 colon, -52.8% (active).
For `CC1=C2[C@@H](CC1)[C@]1(C)O[C@@](C(C)C)(C[C@H]1OC(=O)[C@H](C)O)[C@H]2OC(=O)/C=C/c1ccccc1`, the growth with NCI-H23 lung was 90.7%; with NCI-H226 lung it was 84.2%; with NCI-H322M lung, 85.9%; in the test with HOP-62 NSCLC it was 80.9%; in the test with NCI-H460 lung it was 88.9%; in the test on HOP-92 NSCLC it was 55.9%. Moreover, the growth was 74% in the test on NCI-H522 lung, 66.9% in the test on A549/ATCC NSCLC, 66.5% in the test with 786-0 renal and 98.8% in the test on COLO 205 colon.
As for `CCCC/C(CC)=N\NS(=O)(=O)c1ccc([N+](=O)[O-])cc1`, the growth in the test on NCI-H23 lung is 95.9%; in the test with NCI-H226 lung, 93.4%; in the test with NCI-H322M lung, 109%; in the test on HOP-62 NSCLC, 96.7%; in the test with NCI-H460 lung it was 105%; in the test on HOP-92 NSCLC, 91.6%. The growth is 90.9% in the test on NCI-H522 lung, 89.1% with A549/ATCC NSCLC, 103% with 786-0 renal and 105% with COLO 205 colon.
For `CCOC(=O)c1cc(C)n(-c2ccc(C(=O)O)cc2)c1C`, the growth in the test on NCI-H23 lung is 89.4%; with NCI-H226 lung it was 98.6%; with NCI-H322M lung, 114%; in the test on HOP-62 NSCLC, 88.1%; in the test with NCI-H460 lung it was 44.1%; in the test with HOP-92 NSCLC it was 100%. The growth is 65.8% in the test with NCI-H522 lung, 91.4% in the test with A549/ATCC NSCLC, 101% in the test with 786-0 renal and 89.8% with COLO 205 colon.
Turning to `O=C(OC(CO)C(=O)NC12CC3CC(CC(C3)C1)C2)c1ccc(Cl)cc1` (stereo not given), the growth in the test with NCI-H23 lung was 105%; with NCI-H226 lung, 92.4%; with NCI-H322M lung, 102%; with HOP-62 NSCLC it was 103%; in the test on NCI-H460 lung, 107%; in the test on HOP-92 NSCLC, 87.2%. Also, the growth in the test on NCI-H522 lung was 99.3%; with A549/ATCC NSCLC it was 97.2%; in the test on 786-0 renal it was 101%; in the test with COLO 205 colon, 110%.
With `COc1ccc(-c2cc(-c3cc(OC)c(OC)c(OC)c3)c(C#N)c(=O)n2CCCCC(=O)NO)cc1`, the growth is 67.4% in the test on NCI-H23 lung; 82.3% in the test with NCI-H226 lung; 75.1% with NCI-H322M lung; 65% in the test with HOP-62 NSCLC; 55.3% in the test on NCI-H460 lung; 51.9% in the test on HOP-92 NSCLC. Further, the growth in the test on NCI-H522 lung was 54.6%; with A549/ATCC NSCLC, 71.9%; in the test with 786-0 renal, 83.7%; with COLO 205 colon it was 84.3%.
As for `CC(C)(Sc1cc(C(C)(C)C)c(OC(=O)CCCC(=O)O)c(C(C)(C)C)c1)Sc1cc(C(C)(C)C)c(OC(=O)CCCC(=O)O)c(C(C)(C)C)c1`, the growth is 29.5% with NCI-H23 lung; 64.8% in the test on NCI-H226 lung; 49.5% with NCI-H322M lung; 38% in the test on HOP-62 NSCLC; 9.34% (active) with NCI-H460 lung; 73% with HOP-92 NSCLC. Besides, the growth in the test with NCI-H522 lung was 37.8%; with A549/ATCC NSCLC, 21.4%; in the test on 786-0 renal, 49.7%; in the test with COLO 205 colon, 58.4%.
